Where “and” joins values, the source holds several entries; their conditions need not be identical. Equal values may be shown once.
assay: qHTS profiling for inhibitors of Plasmodium falciparum (DD2) proliferation (AID 743323); details: lower = more inhibition; at 28.7 µM (top of the series) unless noted
Description: Plasmodium falciparum is a virulent malarial parasite that kills 1-2 million people worldwide each year. Transmitted by mosquitoes, the sporozoite form of the parasite enters the blood stream to infect hepatocytes, where they become merozoites that infect red blood cells (erythrocytes). Within erythrocytes, merozoites begin a […] cycle of growth and division, after which the parasite is released to infect new red blood cells. Gametocytes, which form within erythrocytes as well, circulate in the bloodstream and are ingested by the mosquito, thereby completing the life cycle. To profile malarial isolates for differential chemical responses and to identify inhibitors of malarial growth, an assay that measures P. falciparum growth and replication within erythrocytes was employed. This assay uses a DNA binding fluorescent dye (SYBR Green) to detect parasite DNA following cell lysis. Because mature erythrocytes lack DNA, only Plasmodium-derived DNA is detected.
The SYBR Green viability assay was adapted from a method described previously (Plouffe et al., 2008). For screening 3 ul culture medium was dispensed into 1536 well black clear bottom plates (Aurora Biotechnologies) using a Multidrop Combi (Thermo Fisher Scientific Inc.), 23 nL compounds in DMSO were added by a pin tool (Kalypsys), and 5 ul of erythrocytes infected with P. falciparum (0.3% parasitemia, 2.5% hematocrit final concentration) were added. The plates were incubated at 37 C in a humidified incubator in 5% CO2 for 72 h, and 2 ul lysis buffer (20 mM Tris HCl, 10 mM EDTA, 0.16% saponin, […]% triton X, 10X SYBR Green I supplied as 10,000X […] by Invitrogen) was added to each well. The plates were mixed for 25 sec with gentle shaking and incubated overnight at room temperature in the dark. The following morning, fluorescence intensity at 485(14) nm excitation and 535(25) nm emission wavelengths was measured on an EnVision (Perkin Elmer) plate reader. Plate reads were normalized relative to the control inhibitor (0.29 uM artemisinin) and vehicle (DMSO) wells present on each plate and then corrected by an algorithm using vehicle-only control plates at the beginning and end of the compound plate stack.

Structure (SMILES)	activity, percent of control
Cc1nc(Nc2ncc(C(=O)Nc3c(C)cccc3Cl)s2)cc(N2CCN(CCO)CC2)n1	71.4%
Cc1cccc(-c2[nH]ncc2-c2ccc3ncccc3n2)n1	107% [at 57.5 µM]
CC(C)c1ccc2c(c1)c(SC(C)(C)C)c(CC(C)(C)C(=O)O)n2Cc1ccc(Cl)cc1	27.3%
CCCCN(CCCC)CCC(O)c1cc2c(Cl)cc(Cl)cc2c2cc(C(F)(F)F)ccc12 (stereo not drawn)	0.468% [at 9.63 µM]
Cc1cc(C2CCCCC2)n(O)c(=O)c1	0.27%
Nc1cccc2c1CN(C1CCC(=O)NC1=O)C2=O (stereo not drawn)	89.3% [at 57.5 µM] and 104% [at 57.5 µM]
CCN(CC)CCOc1ccc(Nc2ncc3cc(-c4c(Cl)cccc4Cl)c(=O)n(C)c3n2)cc1	1.4%
CCN(CCO)CCCC(C)Nc1ccnc2cc(Cl)ccc12 (stereo not drawn)	105% and 9.47%
CC(C)C[C@H](NC(=O)[C@H](Cc1ccccc1)NC(=O)c1cnccn1)B(O)O	-0.17%
COc1cc2c(N3CCN(C(=O)Nc4ccc(OC(C)C)cc4)CC3)ncnc2cc1OCCCN1CCCCC1	3.98%
CCc1nc(N)nc(N)c1-c1ccc(Cl)cc1	90.3%
COc1cc(Nc2c(C#N)cnc3cc(OCCCN4CCN(C)CC4)c(OC)cc23)c(Cl)cc1Cl	4.4%
CCOC(=O)C1=C(O)C(=O)N(Cc2ccccc2)C1	82.3%
C[C@@H](N)C1CCC(C(=O)Nc2ccncc2)CC1 (stereo partly drawn)	103%
Cc1cccc(C#Cc2ccccc2)n1	85.7%
CN(C)c1ccc2nc3ccc(=[N+](C)C)cc-3sc2c1	3.2% [at 57.5 µM]
Cc1cccc(C)c1OCC(=O)N[C@@H](Cc1ccccc1)[C@@H](O)C[C@H](Cc1ccccc1)NC(=O)[C@H](C(C)C)N1CCCNC1=O	0.873%
Cc1ccc(NC(=O)c2ccc(CN3CCN(C)CC3)cc2)cc1Nc1nccc(-c2cccnc2)n1	7.63%
S=c1nc[nH]c2nc[nH]c12	88.8% [at 57.5 µM]
CCOC(=O)C(C)Oc1cccc2c(=O)n(CC(=O)Nc3ccc4c(c3)OCCO4)ccc12 (stereo not drawn)	97.4%
O=c1cc(N2CCOCC2)oc2c(-c3ccccc3)cccc12	96.7%
NC(=NCc1ccccc1)NC(=O)c1nc(Cl)c(N)nc1N	10.1% [at 18.4 µM]
Nc1nc(Cl)nc2c1ncn2[C@H]1C[C@H](O)[C@@H](CO)O1	93.6% [at 57.5 µM]

— PubChem BioAssay (NCATS)
